Laboratory results: PubChem BioAssay (Tox21)
Unmarked numbers belong to inactive results. Inconclusive results are not listed. A call without a number means that no potency is given here. Activity calls are given as the source filed them. Unless noted, calls follow the shape of the full dose curve.

Assays:
[1] = Nuclear factor erythroid 2-related factor 2/antioxidant responsive element (Nrf2/ARE) small molecule agonists: qHTS cell viability counter screen in human keratinocytes (AID 1919968; active = well fitted curve in the direction sought with a large enough effect in the repeat runs; an effect the other way counts as inactive or inconclusive; also: nearly all actives have a fitted effect of over 55% in size; also: potency is read from the fitted curve at half-maximal effect)
In short: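 KeratinoSens HaCaT cells, 1,500/well, preincubated 5 h, then exposed to compounds in DMSO for 23 h at 37 C/5% CO2. Viability read as CellTiter-Fluor fluorescence after 1 h, in the same wells as the ARE-luciferase read.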

[2] = Nuclear factor erythroid 2-related factor 2/antioxidant responsive element (Nrf2/ARE) small molecule agonists: luciferase reporter gene qHTS assay in human keratinocytes (AID 1919969); also: nearly all actives have a fitted effect of over 35% in size
[3] = molecular target: Gonadotropin-releasing hormone receptor (Homo sapiens) (UniProt P30968); test: Human gonadotropin-releasing hormone receptor (GnRHR) small molecule agonists, calcium flux assay in GnRHR-HEK293 cells (AID 1920063); also: nearly all actives have a fitted effect of over 35% in size; also: potency is read from the fitted curve at half-maximal effect
In short: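 HEK293 cells stably expressing human GnRHR were dye-loaded for 1 h at 37 C. Compound was added in agonist mode and fluorescence (Ex/Em 480/540) recorded kinetically for 3 min. Fifteen concentrations, triplicates.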

[4] = molecular target: KiSS-1 receptor (Homo sapiens) (UniProt Q969F8); test: Human kisspeptin (KISS1R) small molecule agonists, calcium flux assay in KISS1R-HEK293 cells (AID 1920064; active = well fitted curve in the direction sought with a large enough effect in the repeat runs; an effect the other way counts as inactive or inconclusive; also: potency is read from the fitted curve at half-maximal effect)
In short: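 HEK293 cells stably expressing human KISS1R were loaded with calcium dye for 1 h at 37 C, then given compound; fluorescence (Ex/Em 480/540) was read kinetically for 3 min. Fifteen concentrations, triplicate.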

[5] = p53 small molecule agonists, cell-based qHTS assay with human liver microsomes: qHTS cell viability counter screen (AID 1963579); also: nearly all actives have a fitted effect of over 45% in size
In short: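 Metabolic activation used human liver microsomes and NADPH, both 0.5 mg/mL final, over 16 hours at 37 C on p53RE-bla cells (4,000/well). Cytotoxicity measured by CellTiter-Glo luminescence, 30 min at room temperature.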

[6] = p53 small molecule agonists, cell-based qHTS assay with rat liver microsomes: qHTS cell viability counter screen (AID 1963580); also: nearly all actives have a fitted effect of over 45% in size
In short: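 Viability is assessed in parallel with the p53 reporter read: HCT-116 p53RE-bla cells receive compounds plus rat microsomes and NADPH (0.5 mg/mL final apiece), incubate 16 h at 37 C, and then CellTiter-Glo luminescence is recorded.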

[7] = p53 small molecule agonists, cell-based qHTS assay: qHTS cell viability counter screen (AID 1963581); also: nearly all actives have a fitted effect of over 45% in size
In short: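 p53RE-bla HCT-116 cells, compounds added 5 h after plating and incubated 16 h at 37 C. Cytotoxicity measured in the same wells as intracellular ATP by CellTiter-Glo luminescence after 30 min at room temperature.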

[8] = molecular target: 5-hydroxytryptamine receptor 2A (Homo sapiens) (UniProt P28223); test: 5-hydroxytryptamine receptor 2A (HTR2A) small molecule antagonists, cell-based qHTS assay (AID 1963586); also: nearly all actives have a fitted effect of over 45% in size; also: potency is read from the fitted curve at half-maximal effect
In short: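 Antagonist-mode intracellular calcium assay: DOI (4 nM) added after 5 min compound pre-incubation at room temperature to dye-loaded HTR2A-CHO cells. Fluorescence followed for 3 min, sampled every second.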

[9] = molecular target: 5-hydroxytryptamine receptor 2A (Homo sapiens) (UniProt P28223); test: 5-hydroxytryptamine receptor 2A (HTR2A) small molecule agonists, cell-based qHTS assay (AID 1963587); also: nearly all actives have a fitted effect of over 30% in size; also: potency is read from the fitted curve at half-maximal effect
In short: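 CHO cells stably expressing human HTR2A, plated 18 h, loaded with calcium dye 1 h at 37 C. Agonist mode: compounds added and intracellular calcium fluorescence recorded kinetically for 2 min at 1 sec intervals.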

[10] = molecular target: Muscarinic acetylcholine receptor M1 (Homo sapiens) (UniProt P11229); test: Cholinergic receptor muscarinic 1 (CHRM1) small molecule antagonists, cell-based qHTS assay (AID 1963588); also: nearly all actives have a fitted effect of over 40% in size
In short: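 CHRM1-CHO calcium-flux assay, antagonist mode. Cells were seeded 18 h, dye-loaded 1 h at 37 C and given compound for 5 min at RT, then acetylcholine was added at 50nM. FDSS fluorescence was read 3 min; 15 concentrations, three runs.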

[11] = molecular target: Muscarinic acetylcholine receptor M1 (Homo sapiens) (UniProt P11229); test: Cholinergic receptor muscarinic 1 (CHRM1) small molecule agonists, cell-based qHTS assay (AID 1963589); also: nearly all actives have a fitted effect of over 35% in size; also: potency is read from the fitted curve at half-maximal effect
In short: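 CHO cells stably expressing human CHRM1 were loaded with calcium dye for 1 h at 37 C, then compound was added in agonist mode. Intracellular calcium fluorescence was followed kinetically at 1 s intervals. Fifteen concentrations were tested in three independent runs.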

[12] = cAMP Responsive Elements (CRE) small molecule agonists, cell-based qHTS assay (AID 1963590)
In short: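 CRE-bla HEK 293T cells, 2,000/well in DMEM with 10% dialyzed FBS and 25 mM HEPES, pre-incubated 18 h at 37 C, then exposed to compound 3 h at 37 C. Beta-lactamase reporter read with LiveBLAzer B/G FRET substrate after 2 h at room temperature.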

[13] = cAMP Responsive Elements (CRE) small molecule antagonists, cell-based qHTS assay (AID 1963591; active = well fitted inhibition curve with a large enough effect in the signal ratio in the repeat runs, not every such curve was filed as active; the % refers to the signal ratio)
In short: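 CRE-bla HEK293T cells plated 18 h, then given compound plus NKH477 at 0.25 uM final for 3 h at 37C. Beta-lactamase reporter read with LiveBLAzer B/G FRET substrate after 2 h at room temperature.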

[14] = molecular target: Beta-2 adrenergic receptor (Homo sapiens) (UniProt P07550); test: Adrenergic beta2 receptor (ADRB2) small molecule antagonists, cell-based qHTS assay (AID 1963592); also: series mostly up to about 92 µM; nearly all actives have a fitted effect of over 50% in size
In short: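 Cells (CHO, stable ADRB2 overexpression) incubated 18-20hr at 37C; compounds added from DMSO; agonist mix (1nM isoproterenol, 100uM IBMX, 25uM Ro-20-1724) added; 0.5hr RT; d2-cAMP and anti-cAMP-cryptate added; 1hr RT; 665/615 nm read.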

[15] = molecular target: Beta-2 adrenergic receptor (Homo sapiens) (UniProt P07550); test: Adrenergic beta2 receptor (ADRB2) small molecule agonists, cell-based qHTS assay (AID 1963593);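 also: CHO cells stably overexpressing human ADRB2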
In short: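 CHO cells stably over-expressing ADRB2 were plated overnight at 37C, then dosed with compounds plus a stimulation mix containing 100uM IBMX and 25uM Ro-20-1724 for 0.5hr at room temperature. cAMP was measured by HTRF competition, 1hr.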

[16] = molecular target: D(2) dopamine receptor (Homo sapiens) (UniProt P14416); test: Dopamine D2 receptor (DRD2) small molecule agonists, cell-based qHTS assay (AID 1963594); also: nearly all actives have a fitted effect of over 35% in size
In short: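 HEK293 cells stably expressing human DRD2, pre-treated with PDE inhibitor Ro20-1724 (0.1 mM final) and compound 10 min at room temperature, then stimulated with NKH477 (200nM […]) for 30 min. cAMP read by HTRF (665/620 nm).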

[17] = molecular target: D(2) dopamine receptor (Homo sapiens) (UniProt P14416); test: Dopamine D2 receptor (DRD2) small molecule antagonists, cell-based qHTS assay (AID 1963595; active = well fitted inhibition curve with a large enough effect in the signal ratio in the repeat runs, with a control signal flat; the % refers to the signal ratio)
In short: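 Human DRD2 antagonist qHTS measuring cAMP by HTRF. The cells are exposed to compound for 10 min, then to NKH477 (200 nM) and quinpirole (12 nM) for 30 min at RT, with Ro20-1724 (0.1 mM) present throughout.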

[18] = p53 small molecule agonists, cell-based qHTS assay with rat liver microsomes (AID 1963578)
In short: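 Metabolic activation by rat liver microsomes and NADPH, each 0.5 mg/mL final, added right after compounds to p53RE-bla reporter cells (4,000/well, plated 5 h earlier). 16 h at 37 C, then LiveBLAzer substrate for 2 h at room temperature in the dark; fluorescence read-out.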

[19] = p53 small molecule agonists, cell-based qHTS assay (AID 1963582; active = well fitted activation curve with a large enough effect in the signal ratio in the repeat runs, not every such curve was filed as active; the % refers to the signal ratio)
In short: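 p53RE-bla reporter cells, compounds added in DMSO after 5 h plating, incubated 16 h at 37 C. Beta-lactamase read via 2 h room-temperature LiveBLAzer B/G FRET substrate, fluorescence intensity.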

[20] = G protein-coupled receptor (GPCR) small molecule agonists, calcium flux assay: HEK293 wild type cell line counter screen (AID 1920065)
In short: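 Wild-type HEK293 cells plated 18 h, loaded with calcium dye 1 h at 37 C, then compounds added in agonist mode (ATP as positive control). Kinetic fluorescence Ex/Em 480/540 recorded 3 min at 1 sec intervals; 15 concentrations, triplicate.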

Sequence of KiSS-1 receptor (Homo sapiens) (Q969F8 whole entry, looked up): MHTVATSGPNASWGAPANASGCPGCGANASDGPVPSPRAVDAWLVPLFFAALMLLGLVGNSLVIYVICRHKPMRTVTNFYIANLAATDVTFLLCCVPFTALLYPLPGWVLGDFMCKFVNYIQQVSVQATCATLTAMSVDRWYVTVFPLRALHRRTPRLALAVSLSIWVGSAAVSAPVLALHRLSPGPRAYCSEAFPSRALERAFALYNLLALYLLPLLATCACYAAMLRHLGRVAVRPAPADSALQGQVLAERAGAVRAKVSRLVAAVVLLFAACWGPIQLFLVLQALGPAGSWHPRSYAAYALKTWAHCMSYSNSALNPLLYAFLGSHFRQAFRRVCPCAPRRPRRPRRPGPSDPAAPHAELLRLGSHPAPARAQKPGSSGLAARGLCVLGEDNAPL
Sequence of Gonadotropin-releasing hormone receptor (Homo sapiens) (P30968 whole entry, looked up): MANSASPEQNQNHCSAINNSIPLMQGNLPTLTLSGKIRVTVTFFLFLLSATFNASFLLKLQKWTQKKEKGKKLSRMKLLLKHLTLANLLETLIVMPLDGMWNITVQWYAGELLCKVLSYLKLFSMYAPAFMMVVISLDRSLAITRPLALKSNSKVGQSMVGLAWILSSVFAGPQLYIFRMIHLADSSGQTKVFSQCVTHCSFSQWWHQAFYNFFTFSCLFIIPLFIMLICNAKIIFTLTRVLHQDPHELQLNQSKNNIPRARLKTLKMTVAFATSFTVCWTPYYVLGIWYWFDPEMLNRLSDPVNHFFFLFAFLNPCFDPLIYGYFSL
Sequence of Muscarinic acetylcholine receptor M1 (Homo sapiens) (P11229 whole entry, looked up): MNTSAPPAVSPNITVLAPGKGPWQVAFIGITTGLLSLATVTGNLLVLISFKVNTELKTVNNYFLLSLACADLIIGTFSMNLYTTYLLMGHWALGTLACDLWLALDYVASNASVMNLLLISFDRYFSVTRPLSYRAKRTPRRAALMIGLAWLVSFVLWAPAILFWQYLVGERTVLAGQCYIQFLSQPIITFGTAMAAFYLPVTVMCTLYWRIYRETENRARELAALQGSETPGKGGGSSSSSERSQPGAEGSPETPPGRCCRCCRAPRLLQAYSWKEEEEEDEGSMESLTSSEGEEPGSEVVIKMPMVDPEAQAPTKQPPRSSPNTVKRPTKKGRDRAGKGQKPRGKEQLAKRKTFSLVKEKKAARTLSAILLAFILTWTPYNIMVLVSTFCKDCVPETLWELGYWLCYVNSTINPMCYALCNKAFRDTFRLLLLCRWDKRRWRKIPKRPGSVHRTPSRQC
Sequence of 5-hydroxytryptamine receptor 2A (Homo sapiens) (P28223 whole entry, looked up): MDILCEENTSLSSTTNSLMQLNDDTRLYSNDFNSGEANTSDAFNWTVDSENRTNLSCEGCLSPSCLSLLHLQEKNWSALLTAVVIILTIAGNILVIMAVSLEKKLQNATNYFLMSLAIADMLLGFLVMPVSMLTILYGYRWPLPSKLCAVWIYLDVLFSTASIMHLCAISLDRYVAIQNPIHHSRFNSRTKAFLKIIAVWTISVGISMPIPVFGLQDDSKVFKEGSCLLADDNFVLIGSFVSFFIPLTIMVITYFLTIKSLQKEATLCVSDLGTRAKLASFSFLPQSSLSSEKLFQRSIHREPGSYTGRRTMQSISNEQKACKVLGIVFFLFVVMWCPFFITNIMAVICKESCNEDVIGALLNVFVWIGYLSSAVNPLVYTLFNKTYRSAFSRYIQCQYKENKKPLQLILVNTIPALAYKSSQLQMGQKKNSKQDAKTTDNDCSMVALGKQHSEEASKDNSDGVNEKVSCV
Sequence of Beta-2 adrenergic receptor (Homo sapiens) (P07550 whole entry, looked up): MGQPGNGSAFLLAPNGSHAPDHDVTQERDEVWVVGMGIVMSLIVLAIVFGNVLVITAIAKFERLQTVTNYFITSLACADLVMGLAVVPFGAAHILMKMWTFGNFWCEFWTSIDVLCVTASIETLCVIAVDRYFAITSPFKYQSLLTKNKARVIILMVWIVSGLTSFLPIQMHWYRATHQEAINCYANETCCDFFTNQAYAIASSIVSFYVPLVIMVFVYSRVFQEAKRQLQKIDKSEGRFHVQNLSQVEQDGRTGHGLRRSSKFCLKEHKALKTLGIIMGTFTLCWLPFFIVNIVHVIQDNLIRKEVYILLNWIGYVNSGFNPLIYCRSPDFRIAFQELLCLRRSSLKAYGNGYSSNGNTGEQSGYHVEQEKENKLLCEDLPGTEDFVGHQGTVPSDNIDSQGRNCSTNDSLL
Sequence of D(2) dopamine receptor (Homo sapiens) (P14416 whole entry, looked up): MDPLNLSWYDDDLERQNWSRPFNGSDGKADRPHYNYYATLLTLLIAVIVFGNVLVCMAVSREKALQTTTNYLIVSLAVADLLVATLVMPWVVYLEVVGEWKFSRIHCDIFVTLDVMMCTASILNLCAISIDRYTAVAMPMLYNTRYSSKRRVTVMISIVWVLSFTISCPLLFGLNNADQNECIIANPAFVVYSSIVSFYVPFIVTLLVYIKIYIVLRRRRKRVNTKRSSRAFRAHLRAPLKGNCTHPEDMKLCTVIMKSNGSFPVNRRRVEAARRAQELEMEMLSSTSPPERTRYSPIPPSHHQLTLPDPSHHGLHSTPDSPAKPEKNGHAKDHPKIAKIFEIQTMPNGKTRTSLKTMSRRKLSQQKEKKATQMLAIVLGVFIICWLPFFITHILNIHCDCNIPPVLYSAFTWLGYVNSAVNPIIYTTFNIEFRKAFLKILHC

Compound	Potency [1]	Potency [2]	Potency [3]	Potency [4]	Potency [5]	Potency [6]	Potency [7]	Potency [8]	Potency [9]	Potency [10]	Potency [11]	Potency [12]	Potency [13]	Potency [14]	Potency [15]	Potency [16]	Potency [17]	Potency [18]	Potency [19]	Potency [20]
SC1CCCC1	inactive	inactive	inactive	inactive	inactive	inactive	inactive	inactive	inactive	inactive	inactive	inactive	inactive	inactive	inactive	inactive	inactive	–	–	–
CCN(CC)c1ccc2c(c1)Oc1cc(N(CC)CC)ccc1C21OC(=O)c2ccccc21	9.44 µM (active)	inactive	19 µM (active)	23.9 µM (active)	inactive	inactive	–	inactive	21.3 µM (active)	inactive	23.9 µM (active)	inactive	–	–	–	–	inactive	inactive	inactive	–
FB(F)F	inactive	inactive	inactive	inactive	inactive	inactive	inactive	inactive	inactive	inactive	inactive	inactive	–	inactive	inactive	inactive	inactive	–	–	–
COC(Cc1ccccc1)OC	inactive	inactive	inactive	inactive	inactive	inactive	inactive	inactive	–	inactive	inactive	inactive	inactive	inactive	–	inactive	inactive	–	–	–
CC(=O)NCCCS(=O)(=O)O	inactive	inactive	15 µM (active)	11.9 µM (active)	inactive	inactive	inactive	inactive	18.9 µM (active)	inactive	23.8 µM (active)	inactive	inactive	inactive	–	inactive	inactive	inactive	inactive	–
C=CCOC(=O)c1ccc(C(=O)OCC=C)c(C(=O)OCC=C)c1	inactive	inactive	inactive	inactive	inactive	inactive	inactive	33.4 µM (active)	inactive	inactive	inactive	–	inactive	inactive	inactive	inactive	inactive	–	–	–
CC(C)NCC(O)COc1cccc2[nH]ccc12 (stereo unspecified)	inactive	inactive	inactive	inactive	–	–	–	–	–	–	–	inactive	inactive	inactive	–	inactive	inactive	–	inactive	inactive
CCC(C)(CCC(C)C)C(=O)[O-].CCC(C)(CCC(C)C)C(=O)[O-].[Zn+2] (stereo unspecified)	inactive	inactive	inactive	inactive	inactive	inactive	inactive	–	inactive	inactive	inactive	inactive	–	inactive	–	inactive	inactive	–	–	–
